In PubChem BioAssay AID1159580 (chemical genetic matrix, 2015):
Out of some 5,500 compounds screened, about 2,000 (36%) were called active. Another 18% or so got no clear call; they are omitted. No stated cut-off is given here; in the data, active means normalized growth mostly below about 0.91 (no sharp cut-off); inconclusive means no clear call, values can overlap the other calls; inactive means mostly above about 0.92. Some of the results follow.

Experiment: chemical genetic growth profiling, strain panel (AID 1159580);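 further: tested at 20 µM; growth read once vehicle control cultures reached saturation at 30 °C; 1 = growth at the plate median or of vehicle wells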
Conditions: growth OD

Measured: normalized growth

CC(C)(S)[C@@H](N)C(=O)O
inactive: S. cerevisiae deletion strains, locus YJR043C, strain POL32, stronger effect = lower value 1 | S. cerevisiae deletion strains, locus YJR066W, strain TOR1, stronger effect = lower value 0.952 | S. cerevisiae deletion strains, locus YKL009W, strain mrt4, stronger effect = lower value 0.988 | S. cerevisiae deletion strains, locus YKL068W, stronger effect = lower value 0.995 | S. cerevisiae deletion strains, locus YKL085W, strain MDH1 (second series), stronger effect = lower value 0.993 | S. cerevisiae deletion strains, locus YKL085W, strain MDH1, stronger effect = lower value 0.993 | S. cerevisiae deletion strains, locus YKL160W, strain elf1, stronger effect = lower value 1.03 | S. cerevisiae deletion strains, locus YKL190W, strain CNB1, stronger effect = lower value 0.999 | S. cerevisiae deletion strains, locus YKR001C, strain vps1, stronger effect = lower value 0.988 | S. cerevisiae deletion strains, locus YKR026C, strain gcn3, stronger effect = lower value 0.994 | S. cerevisiae deletion strains, locus YKR091W, strain srl3, stronger effect = lower value 1 | S. cerevisiae deletion strains, locus YLL001W, strain dnm1, stronger effect = lower value 1.02 | S. cerevisiae deletion strains, locus YLL026W, stronger effect = lower value 1.01 | S. cerevisiae deletion strains, locus YLL041C, strain sdh2, stronger effect = lower value 1 | S. cerevisiae deletion strains, locus YLR027C, strain aat2, stronger effect = lower value 0.995 | S. cerevisiae deletion strains, locus YLR039C, strain RIC1, stronger effect = lower value 1.02 | S. cerevisiae deletion strains, locus YLR058C, strain SHM2, stronger effect = lower value 1.01 | S. cerevisiae deletion strains, locus YLR102C, strain apc9, stronger effect = lower value 0.992 | S. cerevisiae deletion strains, locus YLR113W, strain HOG1, stronger effect = lower value 0.99 | S. cerevisiae deletion strains, locus YLR221C, strain rsa3, stronger effect = lower value 1 | S. cerevisiae deletion strains, locus YLR258W, strain gsy2, stronger effect = lower value 1 | S. cerevisiae deletion strains, locus YLR262C, strain YPT6 (second series), stronger effect = lower value 1.02 | S. cerevisiae deletion strains, locus YLR262C, strain YPT6, stronger effect = lower value 1 | S. cerevisiae deletion strains, locus YLR268W, strain sec22, stronger effect = lower value 0.969 | S. cerevisiae deletion strains, locus YLR320W, strain mms22, stronger effect = lower value 1.04 | S. cerevisiae deletion strains, locus YLR330W, strain CHS5, stronger effect = lower value 1.01 | S. cerevisiae deletion strains, locus YLR342W, strain FKS1 (second series), stronger effect = lower value 1.03 | S. cerevisiae deletion strains, locus YLR342W, strain FKS1, stronger effect = lower value 1.01 | S. cerevisiae deletion strains, locus YLR357W, strain rsc2, stronger effect = lower value 1 | S. cerevisiae deletion strains, locus YLR370C, strain arc18, stronger effect = lower value 1 | S. cerevisiae deletion strains, locus YLR371W, strain rom2, stronger effect = lower value 0.994 | S. cerevisiae deletion strains, locus YLR384C, strain iki3, stronger effect = lower value 0.993 | S. cerevisiae deletion strains, locus YLR418C, strain cdc73, stronger effect = lower value 0.98 | S. cerevisiae deletion strains, locus YML016C, strain PPZ1, stronger effect = lower value 1.02 | S. cerevisiae deletion strains, locus YML032C, strain rad52, stronger effect = lower value 0.991 | S. cerevisiae deletion strains, locus YML120C, strain ndi1, stronger effect = lower value 0.998 | S. cerevisiae deletion strains, locus YML124C, strain tub3, stronger effect = lower value 0.994 | S. cerevisiae deletion strains, locus YMR058W, strain fet3, stronger effect = lower value 1.01 | S. cerevisiae deletion strains, locus YMR078C, strain ctf18, stronger effect = lower value 0.988 | S. cerevisiae deletion strains, locus YMR125W, strain sto1, stronger effect = lower value 1 | S. cerevisiae deletion strains, locus YMR129W, stronger effect = lower value 0.996 | S. cerevisiae deletion strains, locus YMR205C, strain PFK2, stronger effect = lower value 1.04 | S. cerevisiae deletion strains, locus YMR223W, strain ubp8, stronger effect = lower value 0.999 | S. cerevisiae deletion strains, locus YMR231W, strain pep5, stronger effect = lower value 0.999 | S. cerevisiae deletion strains, locus YMR307W, strain GAS1, stronger effect = lower value 1.01 | S. cerevisiae deletion strains, locus YNL067W, strain RPL9B, stronger effect = lower value 0.993 | S. cerevisiae deletion strains, locus YNL071W, strain lat1, stronger effect = lower value 1 | S. cerevisiae deletion strains, locus YNL183C, strain NPR1, stronger effect = lower value 0.964 | S. cerevisiae deletion strains, locus YNL209W, strain ssb2, stronger effect = lower value 0.997 | S. cerevisiae deletion strains, locus YNL233W, strain BNI4, stronger effect = lower value 1.02 | S. cerevisiae deletion strains, locus YNL248C, strain rpa49, stronger effect = lower value 1 | S. cerevisiae deletion strains, locus YNL250W, strain rad50, stronger effect = lower value 0.985 | S. cerevisiae deletion strains, locus YNL271C, strain bni1, stronger effect = lower value 0.988 | S. cerevisiae deletion strains, locus YNL298W, strain CLA4, stronger effect = lower value 0.991 | S. cerevisiae deletion strains, locus YNL307C, strain MCK1, stronger effect = lower value 0.992 | S. cerevisiae deletion strains, locus YNL322C, strain KRE1 (second series), stronger effect = lower value 1.01 | S. cerevisiae deletion strains, locus YNR049C, strain mso1, stronger effect = lower value 0.997 | S. cerevisiae deletion strains, locus YNR052C, strain pop2, stronger effect = lower value 0.988 | S. cerevisiae deletion strains, locus YOL006C, strain TOP1, stronger effect = lower value 1.08 | S. cerevisiae deletion strains, locus YOL012C, strain htz1 0.654 | S. cerevisiae deletion strains, locus YOL147C, strain pex11, stronger effect = lower value 0.984 | S. cerevisiae deletion strains, locus YOR001W, strain rrp6, stronger effect = lower value 0.989 | S. cerevisiae deletion strains, locus YOR061W, strain CKA2, stronger effect = lower value 1.01 | S. cerevisiae deletion strains, locus YOR069W, strain VPS5, stronger effect = lower value 1 | S. cerevisiae deletion strains, locus YOR070C, strain gyp1, stronger effect = lower value 1.01 | S. cerevisiae deletion strains, locus YOR080W, strain dia2, stronger effect = lower value 1 | S. cerevisiae deletion strains, locus YOR083W, strain WHI5, stronger effect = lower value 1.04 | S. cerevisiae deletion strains, locus YOR106W, strain vam3, stronger effect = lower value 1.03 | S. cerevisiae deletion strains, locus YOR136W, strain idh2, stronger effect = lower value 0.994 | S. cerevisiae deletion strains, locus YOR144C, strain elg1, stronger effect = lower value 0.992 | S. cerevisiae deletion strains, locus YOR184W, strain ser1, stronger effect = lower value 1.01 | S. cerevisiae deletion strains, locus YOR231W, strain MKK1, stronger effect = lower value 1.01 | S. cerevisiae deletion strains, locus YOR265W, strain rbl2, stronger effect = lower value 1 | S. cerevisiae deletion strains, locus YOR270C, strain vph1, stronger effect = lower value 0.989 | S. cerevisiae deletion strains, locus YOR290C, strain snf2, stronger effect = lower value 1.04 | S. cerevisiae deletion strains, locus YOR316C, strain cot1, stronger effect = lower value 0.993 | S. cerevisiae deletion strains, locus YPL051W, strain arl3, stronger effect = lower value 1.02 | S. cerevisiae deletion strains, locus YPL078C, strain atp4, stronger effect = lower value 1.01 | S. cerevisiae deletion strains, locus YPL106C, strain sse1, stronger effect = lower value 1.03 | S. cerevisiae deletion strains, locus YPL240C, strain hsp82, stronger effect = lower value 0.988 | S. cerevisiae deletion strains, locus YPL241C, strain CIN2, stronger effect = lower value 1.01 | S. cerevisiae deletion strains, locus YPL256C, strain CLN2, stronger effect = lower value 0.986 | S. cerevisiae deletion strains, locus YPR119W, strain clb2, stronger effect = lower value 1 | S. cerevisiae deletion strains, locus YPR141C, strain kar3, stronger effect = lower value 0.993 | S. cerevisiae deletion strains, locus YPR163C, strain tif3, stronger effect = lower value 0.991 | S. cerevisiae deletion strains, locus YPR167C, strain met16, stronger effect = lower value 0.991 | S. cerevisiae deletion strains, strain wtn01, stronger effect = lower value 0.976 | S. cerevisiae strains, strain wild type, stronger effect = lower value 1.01
